Source: PubChem (Buhrlage Lab, Dana-Farber Cancer Institute and Novartis Institutes for BioMedical Research (Cambridge, Mass))
USP8 block – human USP8 deubiquitinase inhibition. purified USP8, Ub-rhodamine cleavage fluorescence, 30 min. 4.2% of 47,000 active. inhibition, % at 20 µM
Target sequence (P40818 whole entry, looked up): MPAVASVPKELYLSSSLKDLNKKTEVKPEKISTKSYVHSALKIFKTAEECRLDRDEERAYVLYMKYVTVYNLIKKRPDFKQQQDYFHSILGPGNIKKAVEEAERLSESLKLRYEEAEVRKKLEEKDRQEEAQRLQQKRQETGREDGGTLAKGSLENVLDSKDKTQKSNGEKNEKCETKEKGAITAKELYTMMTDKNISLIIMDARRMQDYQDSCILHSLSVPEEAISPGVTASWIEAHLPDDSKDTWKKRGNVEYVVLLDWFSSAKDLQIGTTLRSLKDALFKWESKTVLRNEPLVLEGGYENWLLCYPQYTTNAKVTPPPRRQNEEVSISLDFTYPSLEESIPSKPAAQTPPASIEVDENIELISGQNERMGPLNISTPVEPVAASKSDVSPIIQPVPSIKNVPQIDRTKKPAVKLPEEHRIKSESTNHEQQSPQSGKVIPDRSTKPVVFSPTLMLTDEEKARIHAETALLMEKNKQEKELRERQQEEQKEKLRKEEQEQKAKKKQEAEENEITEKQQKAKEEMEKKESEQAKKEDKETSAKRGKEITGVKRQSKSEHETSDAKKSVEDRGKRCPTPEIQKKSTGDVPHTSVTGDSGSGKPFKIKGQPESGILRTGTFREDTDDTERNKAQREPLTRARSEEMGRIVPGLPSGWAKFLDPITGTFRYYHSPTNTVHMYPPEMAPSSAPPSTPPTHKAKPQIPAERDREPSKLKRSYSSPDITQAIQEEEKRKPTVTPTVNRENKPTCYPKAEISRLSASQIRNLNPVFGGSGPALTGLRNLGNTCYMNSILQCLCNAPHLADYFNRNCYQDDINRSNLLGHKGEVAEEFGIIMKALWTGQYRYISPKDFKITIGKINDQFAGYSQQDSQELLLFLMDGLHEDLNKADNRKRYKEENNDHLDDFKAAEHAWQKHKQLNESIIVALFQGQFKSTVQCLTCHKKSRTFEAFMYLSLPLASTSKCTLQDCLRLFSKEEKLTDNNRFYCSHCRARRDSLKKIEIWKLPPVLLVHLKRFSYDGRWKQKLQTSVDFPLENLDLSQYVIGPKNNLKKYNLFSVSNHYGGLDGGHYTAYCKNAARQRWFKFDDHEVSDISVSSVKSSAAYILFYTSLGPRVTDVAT
USP7 inh – human USP7 deubiquitinase inhibition | 0.3% of 47,000 active | AID 1645854 | Q93009 | purified USP7, Ub-rhodamine cleavage fluorescence | inhibition, % at 20 µM
UCHL1 inh – blocks human UCHL1 ubiquitin-rhodamine cleavage | P09936 | purified UCHL1, Ub-rhodamine cleavage fluorescence | inhibition, % at 20 µM | 0.2% of 47,000 active | AID 1645859
USP10 block – blocks human USP10 ubiquitin-rhodamine cleavage; Q14694; purified USP10, Ub-rhodamine fluorescence, 60 min; inhibition, % at 20 µM; 1.1% of 47,000 active
USP28 block – blocks human USP28 ubiquitin-rhodamine cleavage; Q96RU2; purified USP28, Ub-rhodamine cleavage fluorescence, 30 min; inhibition, % at 25 µM; 3% of 47,000 active; AID 1645857
OTUD3 block – blocks human OTUD3 ubiquitin-rhodamine cleavage | AID 1645858 | Q5T2D3 | purified OTUD3, Ub-rhodamine fluorescence, 2 h | inhibition, % at 25 µM | 0.7% of 47,000 active
An asterisk follows results filed as active; / = no result shown. This is a sample that favours compounds with a hit; in the whole collection about 6.8% have one here. Rule as the data show it: active = inhibition above about 30%; inactive = the rest.

SMILES	USP8 block	USP7 inh	UCHL1 inh	USP10 block	USP28 block	OTUD3 block
Cc1ccc2[nH]c(=O)c(CNCCN3CCOCC3)cc2c1	-22.2	-2.6	-6.9	-5.1	-12.6	-23.3
Cc1nc2nc(N(Cc3ccccc3)C(=O)c3cccs3)[nH]n2c(=O)c1C	-4.0	3.3	-0.6	1.9	-8.0	-4.7
Cc1cc(C)n2nc(NCc3cccc(Cl)c3)nc2n1	14.9	-1.4	1.6	1.4	32.4*	4.0
CC(=O)c1cccc(NC(=O)c2ccc3[nH]c4c(c3c2)CC(C)CC4)c1 (centres undefined)	82.8*	-12.6	4.2	-3.3	15.7	-3.0
O=C(Cn1ccc2ccc(Br)cc21)NCc1ccc2c(c1)OCO2	-21.2	-1.2	-2.3	2.0	-15.5	-17.0
CC(=O)Nc1ccc(C(=O)/C=C2\NCCc3cc4c(cc32)OCCCO4)cc1	44.5*	-11.2	-2.6	-6.1	-72.8	-66.7
CC(C)(C)Cc1nnc(-c2cnc3onc(C4CCCC4)c3c2)o1	35.4*	-119.0	1.8	0.9	6.3	10.6
COc1ccc(-c2c(-c3ccc(OCCN4CCOCC4)cc3O)n[nH]c2C)cc1OC	54.6*	-1.4	-0.3	-1.7	-16.4	-3.4
CCOC(=O)N1CCN(C(=O)c2ccc(CNS(=O)(=O)c3ccc(NC(C)=O)cc3)cc2)CC1	21.8	4.8	1.7	3.3	10.0	9.9
CCc1ccc(C(C)NC(=O)C2CCN(c3ccc4nncn4n3)CC2)cc1 (centres undefined)	3.3	-5.3	2.9	0.7	54.1*	14.3
CCCn1c(-c2ccccc2)nc2nc3ccccc3nc21	17.6	1.9	0.9	-0.7	6.7	17.7
COc1ccc(CCn2cnc3scc(-c4ccccc4)c3c2=O)cc1OC	-4.9	-7.7	-2.3	0.4	-6.3	-6.3
CCOC(=O)c1ccc(NC(=O)C2CCN(c3nccc4sccc34)CC2)cc1	53.7*	-6.6	-1.2	3.7	18.4	-16.2
O=C(COC(=O)c1ccc(Cl)cc1)Nc1ccc2[nH]c(=O)[nH]c2c1	34.1*	12.4	3.7	7.5	31.0*	16.3
CCC(=O)NCC(c1ccc2c(c1)CCCN2C)N1CCOCC1 (centres undefined)	0.0	-1.6	-2.1	-8.3	-28.1	-21.1
O=c1c2nnn(Cc3ccccc3)c2ncn1Cc1nc(-c2cccc(Cl)c2)no1	15.2	4.5	1.8	1.5	14.3	9.2
O=C(COc1ccccc1C(=O)Nc1ccccc1)Nc1ccc2[nH]c(=O)[nH]c2c1	-6.4	-7.7	1.7	-2.3	-0.4	-7.1
COc1ccc(CCNC(=O)c2ccc3c(=O)n(-c4ccccc4OC)cnc3c2)cc1	-10.4	0.0	0.3	2.5	26.2	-3.4
CC(Oc1ccc(Cl)cc1)C(=O)OCC(=O)Nc1ccc2[nH]c(=O)[nH]c2c1 (centres undefined)	-74.6	-4.1	0.3	-5.4	6.3	-10.1
CCOC(=O)c1ccc(Oc2sccc2[N+](=O)[O-])cc1	-126.2	85.0*	0.0	4.4	5.3	12.7
O=C(Cn1c(=O)n(Cc2ccc3c(c2)OCO3)c(=O)c2ncccc21)NCc1ccccc1	38.5*	1.2	7.2	-0.8	61.7*	43.6*
CC(NC(=O)Cn1c(=O)n(-c2ccccc2)c2ncccc21)c1ccccc1 (centres undefined)	1.2	-9.9	-9.5	-6.0	-4.7	-6.6
COc1ccc(Cn2c(C(=O)O)c(CNCCC3=CCCCC3)c3ccccc32)cc1	-2.0	-13.3	-6.1	-2.7	11.9	-9.1
O=C(CCc1nnc2n(Cc3ccc(Cl)cc3)c(=O)c3ccccc3n12)N1CCN(c2ccccn2)CC1	4.7	-0.8	3.4	6.0	62.0*	27.8
Cc1cccc(Nc2ccccc2C(=O)OCC(=O)Nc2ccc(N3CCOCC3)cc2)c1C	12.9	4.4	-1.3	3.4	8.0	12.5
SMILES	USP8 block	USP7 inh	UCHL1 inh	USP10 block	USP28 block	OTUD3 block
O=C(CSC1=NC2(CCCC2)Nc2ccccc21)Nc1ccccc1F	-30.4	-4.6	-5.3	-6.8	-53.7	-36.1
CC(C)c1ccc(NS(=O)(=O)c2ccc3c(c2)NC(=O)CCS3)cc1	-4.6	-8.0	2.8	8.1	4.1	-1.6
CCN(CC)S(=O)(=O)c1ccc2c(c1)CCN2C(C)=O	22.3	3.4	-0.5	1.2	12.6	16.9
COc1ccccc1CNC(=O)c1ccc(CSc2nc3ccncc3n2Cc2ccccc2)cc1	-9.6	1.0	-7.4	-3.5	30.6*	-2.3
Cc1cccc(N2CCN(C(C)c3nc4ccccc4c(=O)[nH]3)CC2)c1C (centres undefined)	5.8	-0.7	0.5	-1.9	3.1	4.4
Cc1ccccc1CCNC(=O)c1cc(C2CC2)nc2c1cnn2C(C)C	-3.7	5.9	1.7	-0.4	19.2	-0.5
Cc1cc(NC(=O)Cn2c(=O)n(CCC(=O)N3CC=C(c4ccccc4)CC3)c(=O)c3ccccc32)n[nH]1	68.4*	8.4	0.8	22.9	5.8	5.4
C[C@@H]1OC2=C(C(=O)c3cccc(O)c3C2=O)[C@H](O)[C@@H]1O	63.1*	-115.6	32.2*	48.7*	71.1*	67.2*
COc1cc(NC(=O)c2ccc(OCc3ccccc3)cc2)ccc1NC(=O)c1ccco1	-33.7	-5.7	-2.8	-8.2	17.5	-34.8
CC1CCN(c2nnc(-c3nc(C4CC4)no3)c3ccccc23)CC1	6.0	-3.5	5.4	13.0	21.5	31.0*
O=C(Nc1ccc(F)cc1)C1CCN(c2nc3nc[nH]c(=O)c3s2)CC1	1.9	1.4	-0.4	-0.1	-1.6	-5.3
Cc1ccc2c(c1)CCCN2C(=O)c1cn(Cc2ccccc2)nc1-c1cccnc1	53.4*	-47.0	-20.8	-7.1	-33.1	-35.4
Cc1ccc(C(=O)N2CCN(S(=O)(=O)c3c(C)nn(C)c3C)CC2)cc1	0.1	0.1	-2.1	0.6	-5.6	-0.1
NC(=O)c1cccc(CN2CCC3(CC2)CC3c2nc(-c3cccc(Cl)c3)no2)c1 (centres undefined)	-87.2	-27.8	-2.9	-9.8	-25.5	-25.2
COc1cccc(CNC(=O)c2ccc(CSc3nc4ccncc4n3Cc3ccccc3F)cc2)c1	-4.8	7.8	0.4	8.6	34.2*	6.1
Cc1ccc(CNc2nc(-c3cccnc3)nn2S(C)(=O)=O)cc1	3.1	-1.7	2.9	0.6	1.0	4.2
O=C(NC1CCS(=O)(=O)C1)c1ccc(N2CCOc3ccc(Cl)cc32)s1 (centres undefined)	-8.0	3.2	3.9	-4.4	5.8	0.7
O=c1ccc(-c2noc(Cc3cccc(Cl)c3)n2)c[nH]1	-46.0	-16.3	-7.0	-8.1	68.3*	-14.4
CCN1C(SCc2ccc(F)cc2)=NS(=O)(=O)c2ccccc21	-3.8	-6.2	-2.3	0.3	61.8*	4.5
